This note sets out measurements from the supplement of paper PMC9948646.

Molecules are shown by their SMILES. A number with no mark means an inactive call.

The subject of the assay is gramicidin D channels in DC22:1PC lipid vesicles (bilayer-modifying potency). Nature of the assay: initial Tl+ fluorescence quench rate relative to no-drug control (NormRate, gramicidin monomer-dimer shift) (ratio (fold of control)); higher = stronger bilayer-modifying effect (equilibrium shifted toward conducting dimers), active = 1.5 or more. Particulars: 10 µM; lipid concentration 50 µM; temperature: 25 °C. The procedure: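 Stopped-flow fluorescence quench assay: ANTS-loaded DC22:1PC large unilamellar vesicles doped with gramicidin D (1:2000), 50 µM lipid, equilibrated 10 min with 10 µM drug (0.1% DMSO), mixed with Tl+ quench buffer at 25°C. Initial quench rate (Tl+ influx) was fitted with a modified stretched exponential and normalised to the no-drug control rate (NormRate); duplicates from two independent LUV preparations (triplicates for 7 drugs).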
With `Clc1cccc([C@@H](c2ccc(CN3CCNCC3)cc2)n2ccnc2)c1`, the “initial Tl+ fluorescence quench rate” value was 1.17.

Consider `CCOc1ccc(-c2nc(NC(=O)CS(=O)(=O)c3ccccc3)sc2C)cc1`, for which the “initial Tl+ fluorescence quench rate” value was 3.58 (active).

For the compound `CC(C)(CN)c1nc(-c2ccc(Cl)c(O)c2)c(-c2ccnc(N)n2)[nH]1`, the “initial Tl+ fluorescence quench rate” value is 1.15.

With `Nc1ncc(-c2ccc(C(F)(F)F)nc2)cc1-c1ccc(C(F)(F)F)nc1`, the “initial Tl+ fluorescence quench rate” value is 1.08.

Take `COc1ccc(C2=NCCN2)cc1-c1cn(-c2cccc(C3=NCCN3)c2)nn1`: the “initial Tl+ fluorescence quench rate” value is 1.2.

Turning to `Cc1ccc(S(=O)(=O)n2cc(-c3ccnc(N)c3)c3cc(Br)cnc32)cc1`, the “initial Tl+ fluorescence quench rate” value is 2.5 (active).

On to `CC(=O)NC[C@H]1CN(c2ccc(-c3ccc(CO)cc3)c(F)c2)C(=O)O1`, for which the “initial Tl+ fluorescence quench rate” value was 1.22.

Turning to `CC1=NN(c2nc3ccccc3s2)C(=O)[C@@H]1Cc1cccc2ccccc12`, the “initial Tl+ fluorescence quench rate” value was 2.18 (active).

`Clc1ccc(CCNc2cc(-c3ccccc3)nc3ncnn23)cc1`: the “initial Tl+ fluorescence quench rate” value was 1.3.

For the compound `N#Cc1nc(-c2ccccc2)oc1S(=O)(=O)c1ccc(Cl)cc1`, the “initial Tl+ fluorescence quench rate” value was 1.12.

For `C[C@H](c1ccc2c(c1)CCCC2)N(C)c1ncc2c(N)nc(N)nc2n1`, the “initial Tl+ fluorescence quench rate” value was 2.15 (active).

With `Cc1cc(C)nc(-n2nc(C)cc2Nc2ccccc2)n1`, the “initial Tl+ fluorescence quench rate” value was 1.32.

Take `[H]/N=C(/N)Nc1ccc(-c2ccc(-c3ccc(N/C(N)=N/[H])cc3Cl)o2)c(Cl)c1`: the “initial Tl+ fluorescence quench rate” value was 1.53 (active).

For `COc1ccc(-c2cncc3ccc(C(=O)NCCCn4ccnc4)nc23)cc1`, the “initial Tl+ fluorescence quench rate” value was 1.03.

As to `Cc1cnc(N2CCN[C@@H](Cc3ccccc3)C2)nc1Oc1ccc(-n2ccnc2)cc1`, the “initial Tl+ fluorescence quench rate” value is 1.72 (active).

With `CC(=O)Oc1ccccc1C(=O)Nc1ncc([N+](=O)[O-])s1`, the “initial Tl+ fluorescence quench rate” value is 1.05.

For `CN1CCN(c2cc(-c3ccc(F)cc3)nc(-c3ccncc3)n2)CC1`, the “initial Tl+ fluorescence quench rate” value is 1.18.

With `CCCCc1ccc(NC(=O)Nc2ccc(O[C@H]3CCCC[C@@H]3N(C)c3ccccc3)c(F)c2)cc1`, the “initial Tl+ fluorescence quench rate” value was 1.35.

For the compound `Cc1ccccc1CN1CCC(O)(c2ccc(Cl)c(C(F)(F)F)c2)CC1`, the “initial Tl+ fluorescence quench rate” value is 1.14.

Regarding `CC(=O)NC[C@H]1CN(c2ccc(N3CCSCC3)c(F)c2)C(=O)O1`, the “initial Tl+ fluorescence quench rate” value is 1.09.

Consider `Cc1noc(C)c1C(=O)N1CCC[C@@H](c2[nH]c3c(C)cccc3c2-c2ccncc2)C1`, for which the “initial Tl+ fluorescence quench rate” value is 1.73 (active).

On to `COc1ccc([C@H]2CC(c3cccs3)=NN2C(=O)c2ccco2)cc1OC`, for which the “initial Tl+ fluorescence quench rate” value is 1.86 (active).

As to `Cc1ccccc1C(=O)N1N=C(Nc2ccccc2)SC1(C)C`, the “initial Tl+ fluorescence quench rate” value is 2.12 (active).

On to `O=C(NCCN1CCCC1)c1cc(NCCN2CCOCC2)nc2ccc(Cl)cc12`, for which the “initial Tl+ fluorescence quench rate” value was 1.15.

Turning to `C[C@H]1CCCCN1C(=O)NCCc1coc(-c2ccc(F)cc2)n1`, the “initial Tl+ fluorescence quench rate” value is 1.06.

Take `CNC(=O)CNc1nc(-c2ccccn2)nc2scc(-c3ccccc3)c12`: the “initial Tl+ fluorescence quench rate” value was 5.21 (active).

On to `Clc1cccc(CO[C@H]2CCc3ccccc3[C@@H]2n2ccnn2)c1`, for which the “initial Tl+ fluorescence quench rate” value was 1.37.

With `N[C@H](CC(=O)c1ccc(Cl)cc1Cl)C(Cl)(Cl)Cl`, the “initial Tl+ fluorescence quench rate” value is 1.12.

On to `Cc1cc(OCC(=O)NCc2ccccc2)c2cc(Br)ccc2n1`, for which the “initial Tl+ fluorescence quench rate” value was 1.45.

For `COc1ccc(C2=NN(C3CCCCCC3)C(=O)C2(C)C)cc1OCCCCOc1ccc(-c2nn[nH]n2)cc1`, the “initial Tl+ fluorescence quench rate” value is 9.05 (active).

On to `O=C(NCCc1ccccc1)c1cc(-c2cccnc2)cnc1NCC1CC1`, for which the “initial Tl+ fluorescence quench rate” value was 2 (active).

As for `[H]/N=C(\N)c1ccc(OCCCCCOc2ccc(/C(N)=N\[H])cc2)cc1`, the “initial Tl+ fluorescence quench rate” value was 1.02.

As to `CN1CCN(S(=O)(=O)c2ccc(-c3ccc4c(Nc5ccc6nn[nH]c6c5)ccnc4c3)cc2)CC1`, the “initial Tl+ fluorescence quench rate” value was 1.28.

Turning to `CC(=O)NC[C@H]1CN(c2ccc(-c3ccc(CNCc4cn[nH]n4)cc3)c(F)c2)C(=O)O1`, the “initial Tl+ fluorescence quench rate” value was 1.37.

Consider `CC(C)NCC(=O)Nc1cccc(C(=O)Nc2cccc(C(F)(F)F)c2)c1`, for which the “initial Tl+ fluorescence quench rate” value is 1.37.

`Brc1cncc(-c2cc(NCCCn3ccnc3)nc(-c3ccccc3)n2)c1`: the “initial Tl+ fluorescence quench rate” value is 2.73 (active).

`CN1CCC[C@H]1CCO[C@](C)(c1ccccc1)c1ccc(Cl)cc1`: the “initial Tl+ fluorescence quench rate” value was 2.33 (active).

For the compound `CC[C@H](Sc1nc2ccccc2o1)C(=O)Nc1nnc(C)s1`, the “initial Tl+ fluorescence quench rate” value is 1.3.

In the case of `CCOc1ccc(OCC(=O)Nc2cc(C)cc(C)c2)cc1`, the “initial Tl+ fluorescence quench rate” value is 1.45.

As to `O=C(C1CCN(c2cc(-n3cccc3)ncn2)CC1)N1CCc2ccccc2C1`, the “initial Tl+ fluorescence quench rate” value was 1.45.
